# Measured values taken from PubChem BioAssay.
# The source made the active and inactive calls.
# Assays:
# [1] = test system: PRMT1 (protein arginine N-methyltransferase 1); assay: small molecules binding arginine methyltransferase PRMT1 – biochemical, small-molecule microarray, 635 nm fluorescence, primary screen (AID 1088); details: higher = more signal;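 further: binding of Prmt1 protein to compounds spotted on small-molecule microarray slides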
# [2] = growth effects on S. cerevisiae YJM789 – YJM789 clinical isolate, OD600, 24 h, basal, primary screen (AID 1089); details: higher = more signal, called active from +8 up or from −8 down;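 further: growth of clinical yeast isolate S. cerevisiae YJM 789 seeded 1000 cells per well; test concentration not given here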
# [3] = S. pombe growth modifiers, basal conditions – strain 972, OD600, 24 h, no modulator, primary screen (AID 1090);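 further: basal condition with compound alone and no growth modifier present; test concentration not given here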; details: S. pombe 972 growth, higher = more signal, called active from +8 up or from −8 down
# [4] = budding yeast growth modifiers under rapamycin – strain BY4716, OD600, 96 h, primary screen (AID 1091); further: test concentration not given here; details: S. cerevisiae BY4716 + rapamycin, higher = more signal, called active from +8 up or from −8 down
# [5] = biological target: Torsin-1A-interacting protein 2 (Homo sapiens) (UniProt Q8NFQ8); assay: small molecules binding lysate-expressed LULL1 – cell lysate, human LULL1 lysate, 635/667 nm fluorescence, primary screen (AID 1092); details: small-molecule microarray, hLULL1 lysate binding, 635 nm fluorescence; higher = more signal;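 further: probe is lysate of COS7 cells overexpressing human LULL1; score merges per-feature 667 nm fluorescence with signal-to-noise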
# Torsin-1A-interacting protein 2 (Homo sapiens), sequence (Q8NFQ8 whole entry, looked up): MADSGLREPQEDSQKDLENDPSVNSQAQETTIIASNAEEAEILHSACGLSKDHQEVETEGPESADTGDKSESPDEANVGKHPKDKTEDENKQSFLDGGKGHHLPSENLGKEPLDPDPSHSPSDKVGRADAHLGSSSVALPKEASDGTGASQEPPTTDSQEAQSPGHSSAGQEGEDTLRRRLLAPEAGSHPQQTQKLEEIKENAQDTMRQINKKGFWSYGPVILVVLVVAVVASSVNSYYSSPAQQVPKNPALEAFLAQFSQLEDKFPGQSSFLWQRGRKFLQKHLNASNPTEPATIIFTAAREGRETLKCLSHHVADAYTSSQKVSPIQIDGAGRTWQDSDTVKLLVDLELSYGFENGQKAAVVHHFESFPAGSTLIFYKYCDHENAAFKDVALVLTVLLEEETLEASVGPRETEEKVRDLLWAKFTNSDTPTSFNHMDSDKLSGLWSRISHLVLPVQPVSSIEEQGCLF
# [6] = optical density change of DRC41 E. coli – strain DRC41, OD650, 24 h, E. coli filamentation project, primary screen (AID 1093);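 further: MC1000 strain lacking acrAB efflux and sulA so SOS filamentation is blocked; test concentration not given here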; details: E. coli DRC41 growth, higher = more signal, called active from +8 up or from −8 down
# [7] = probe aLefty2 binding to arrayed compounds – biochemical, biotinylated probe, 635/667 nm fluorescence, primary screen (AID 1094); details: small-molecule microarray, higher = more signal;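 further: score merges spot fluorescence near 667 nm with spot signal-to-noise ratio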
# [8] = test system: Noggin (protein binding on small-molecule microarray); assay: small molecules binding Noggin protein – biochemical, 635/667 nm fluorescence, primary screen (AID 1095); details: 635 nm fluorescence, higher = more signal;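 further: score merges 667 nm feature fluorescence with signal to noise over triplicate slides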
# [9] = biological target: Neurogenic locus notch homolog protein 3 (Homo sapiens) (UniProt Q9UM47); assay: small molecules binding NOTCH3 protein – biochemical, 635/667 nm fluorescence, primary screen (AID 1096); details: small-molecule microarray, 635 nm fluorescence, higher = more signal
# Neurogenic locus notch homolog protein 3 (Homo sapiens), sequence (Q9UM47 whole entry, looked up): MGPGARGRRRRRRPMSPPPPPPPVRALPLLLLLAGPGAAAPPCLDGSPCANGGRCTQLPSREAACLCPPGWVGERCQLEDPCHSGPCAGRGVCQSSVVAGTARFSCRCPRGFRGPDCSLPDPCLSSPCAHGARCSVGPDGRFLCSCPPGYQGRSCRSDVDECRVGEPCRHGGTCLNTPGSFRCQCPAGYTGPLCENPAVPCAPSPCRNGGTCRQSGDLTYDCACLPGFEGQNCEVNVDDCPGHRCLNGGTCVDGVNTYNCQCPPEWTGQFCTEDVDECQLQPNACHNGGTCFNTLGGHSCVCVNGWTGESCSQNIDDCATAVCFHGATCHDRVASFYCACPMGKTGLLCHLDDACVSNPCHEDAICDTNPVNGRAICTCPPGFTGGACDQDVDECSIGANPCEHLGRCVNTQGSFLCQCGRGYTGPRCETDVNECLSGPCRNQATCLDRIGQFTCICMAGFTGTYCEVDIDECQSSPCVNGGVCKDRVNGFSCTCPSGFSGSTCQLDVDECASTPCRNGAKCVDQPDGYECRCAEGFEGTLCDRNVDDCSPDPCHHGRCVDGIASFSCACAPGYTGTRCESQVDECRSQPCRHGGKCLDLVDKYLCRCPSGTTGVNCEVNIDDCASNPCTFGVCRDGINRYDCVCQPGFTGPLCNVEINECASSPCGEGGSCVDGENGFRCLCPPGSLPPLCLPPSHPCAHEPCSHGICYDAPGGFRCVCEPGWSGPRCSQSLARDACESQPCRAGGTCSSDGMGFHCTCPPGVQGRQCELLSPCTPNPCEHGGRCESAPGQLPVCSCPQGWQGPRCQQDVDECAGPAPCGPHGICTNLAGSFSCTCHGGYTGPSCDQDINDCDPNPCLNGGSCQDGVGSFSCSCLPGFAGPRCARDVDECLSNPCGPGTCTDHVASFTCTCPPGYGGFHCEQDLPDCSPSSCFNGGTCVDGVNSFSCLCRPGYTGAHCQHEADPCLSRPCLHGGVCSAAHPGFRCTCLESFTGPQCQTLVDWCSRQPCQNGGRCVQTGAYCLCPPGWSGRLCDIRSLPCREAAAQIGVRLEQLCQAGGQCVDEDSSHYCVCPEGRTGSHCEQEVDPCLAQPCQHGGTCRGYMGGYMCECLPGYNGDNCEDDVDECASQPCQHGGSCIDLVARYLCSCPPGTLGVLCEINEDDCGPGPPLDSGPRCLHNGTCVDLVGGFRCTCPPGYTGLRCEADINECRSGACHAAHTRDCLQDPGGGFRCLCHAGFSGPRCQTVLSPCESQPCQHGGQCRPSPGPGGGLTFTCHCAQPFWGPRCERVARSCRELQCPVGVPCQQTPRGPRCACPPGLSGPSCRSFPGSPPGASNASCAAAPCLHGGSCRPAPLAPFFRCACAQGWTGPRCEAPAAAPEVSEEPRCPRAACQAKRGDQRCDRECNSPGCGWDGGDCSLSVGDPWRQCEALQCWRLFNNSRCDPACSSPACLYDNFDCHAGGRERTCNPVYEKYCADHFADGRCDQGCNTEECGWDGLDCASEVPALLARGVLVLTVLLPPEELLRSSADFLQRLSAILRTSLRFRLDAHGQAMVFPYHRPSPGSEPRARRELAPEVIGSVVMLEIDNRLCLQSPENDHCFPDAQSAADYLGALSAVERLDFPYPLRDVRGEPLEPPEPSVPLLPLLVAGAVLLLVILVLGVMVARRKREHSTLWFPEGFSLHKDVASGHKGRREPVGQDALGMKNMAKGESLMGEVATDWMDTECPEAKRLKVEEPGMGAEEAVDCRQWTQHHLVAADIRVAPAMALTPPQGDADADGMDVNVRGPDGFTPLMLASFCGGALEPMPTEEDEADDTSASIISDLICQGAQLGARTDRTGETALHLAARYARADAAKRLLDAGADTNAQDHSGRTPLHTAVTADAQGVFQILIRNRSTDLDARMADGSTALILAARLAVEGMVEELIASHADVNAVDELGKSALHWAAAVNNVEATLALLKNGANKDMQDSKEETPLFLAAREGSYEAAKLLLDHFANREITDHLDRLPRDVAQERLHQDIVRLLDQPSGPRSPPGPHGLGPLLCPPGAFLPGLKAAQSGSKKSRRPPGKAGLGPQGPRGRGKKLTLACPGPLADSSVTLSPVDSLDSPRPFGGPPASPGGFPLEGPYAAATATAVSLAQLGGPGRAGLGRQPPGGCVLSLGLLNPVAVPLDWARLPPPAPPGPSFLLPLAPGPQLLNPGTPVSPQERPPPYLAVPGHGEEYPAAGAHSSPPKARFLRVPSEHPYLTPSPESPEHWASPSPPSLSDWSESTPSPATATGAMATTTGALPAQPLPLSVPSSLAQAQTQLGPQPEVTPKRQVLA
# [10] = probe aEGFR binding to arrayed compounds – biochemical, biotinylated probe, 635/667 nm fluorescence, primary screen (AID 1097); details: small-molecule microarray, higher = more signal;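 further: probe is a biotinylated anti-EGFR antibody binding compounds printed on slides; score combines fluorescence near 667 nm and signal to noise of each spot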
# [11] = test system: Plasmodium falciparum Sir2 (PF13_0152, Sir2A); assay: Plasmodium falciparum Sir2A binding compounds – biochemical, small-molecule microarray, 635 nm fluorescence, primary screen (AID 1098); details: fluorescence 635 nm, higher = more signal;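 further: score merges spot fluorescence intensity with its signal-to-noise ratio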
# [12] = probe aDKK1 binding to arrayed compounds – biochemical, biotinylated probe, 635/667 nm fluorescence, primary screen (AID 1099); details: small-molecule microarray, higher = more signal;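 further: score merges 667nm spot fluorescence with signal to noise across triplicate slides; reference of the scale not given here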
# [13] = probe aCHRDL2 binding to arrayed compounds – biochemical, biotinylated probe, 635/667 nm fluorescence, primary screen (AID 1100); details: small-molecule microarray, higher = more signal
# [14] = change in splice reporter luminescence, either direction, cell-based, HEK293, spliceosome inhibition project, primary screen (AID 1101); details: HEK293 splicing luciferase reporter, 24 h, higher = more signal, called active from +8 up or from −8 down;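 further: HEK293 cells carrying a splicing-competent luciferase reporter gene; test concentration not given here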
# [15] = biological target: Fibroblast growth factor 10 (Homo sapiens) (UniProt O15520); assay: compounds binding fibroblast growth factor 10 – biochemical, small-molecule microarray, 635 nm fluorescence, primary screen (AID 1102); details: FGF10 binding, fluorescence 635 nm, higher = more signal
# Fibroblast growth factor 10 (Homo sapiens), sequence (O15520 whole entry, looked up): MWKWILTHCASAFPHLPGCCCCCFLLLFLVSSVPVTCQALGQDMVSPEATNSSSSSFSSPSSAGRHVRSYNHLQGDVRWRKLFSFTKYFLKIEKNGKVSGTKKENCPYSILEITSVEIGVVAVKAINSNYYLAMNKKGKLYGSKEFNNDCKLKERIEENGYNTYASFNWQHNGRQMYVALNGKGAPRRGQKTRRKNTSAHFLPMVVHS
# [16] = test system: glycogen synthase kinase-3 (GSK3A per assay name; protocol says GSK3B); assay: compounds binding glycogen synthase kinase-3 – biochemical, small-molecule microarray, 635 nm fluorescence, GSK3A, primary screen (AID 1103); details: fluorescence 635 nm, higher = more signal; further: the record names both GSK3A and GSK3B
# [17] = biological target: Epidermal growth factor receptor (Homo sapiens) (UniProt P00533); assay: compounds binding epidermal growth factor receptor – biochemical, small-molecule microarray, 635 nm fluorescence, primary screen (AID 1104); details: EGFR binding, higher = more signal;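 further: score merges 667 nm emission intensity with spot signal to noise over triplicate slides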
# Epidermal growth factor receptor (Homo sapiens), sequence (P00533 whole entry, looked up): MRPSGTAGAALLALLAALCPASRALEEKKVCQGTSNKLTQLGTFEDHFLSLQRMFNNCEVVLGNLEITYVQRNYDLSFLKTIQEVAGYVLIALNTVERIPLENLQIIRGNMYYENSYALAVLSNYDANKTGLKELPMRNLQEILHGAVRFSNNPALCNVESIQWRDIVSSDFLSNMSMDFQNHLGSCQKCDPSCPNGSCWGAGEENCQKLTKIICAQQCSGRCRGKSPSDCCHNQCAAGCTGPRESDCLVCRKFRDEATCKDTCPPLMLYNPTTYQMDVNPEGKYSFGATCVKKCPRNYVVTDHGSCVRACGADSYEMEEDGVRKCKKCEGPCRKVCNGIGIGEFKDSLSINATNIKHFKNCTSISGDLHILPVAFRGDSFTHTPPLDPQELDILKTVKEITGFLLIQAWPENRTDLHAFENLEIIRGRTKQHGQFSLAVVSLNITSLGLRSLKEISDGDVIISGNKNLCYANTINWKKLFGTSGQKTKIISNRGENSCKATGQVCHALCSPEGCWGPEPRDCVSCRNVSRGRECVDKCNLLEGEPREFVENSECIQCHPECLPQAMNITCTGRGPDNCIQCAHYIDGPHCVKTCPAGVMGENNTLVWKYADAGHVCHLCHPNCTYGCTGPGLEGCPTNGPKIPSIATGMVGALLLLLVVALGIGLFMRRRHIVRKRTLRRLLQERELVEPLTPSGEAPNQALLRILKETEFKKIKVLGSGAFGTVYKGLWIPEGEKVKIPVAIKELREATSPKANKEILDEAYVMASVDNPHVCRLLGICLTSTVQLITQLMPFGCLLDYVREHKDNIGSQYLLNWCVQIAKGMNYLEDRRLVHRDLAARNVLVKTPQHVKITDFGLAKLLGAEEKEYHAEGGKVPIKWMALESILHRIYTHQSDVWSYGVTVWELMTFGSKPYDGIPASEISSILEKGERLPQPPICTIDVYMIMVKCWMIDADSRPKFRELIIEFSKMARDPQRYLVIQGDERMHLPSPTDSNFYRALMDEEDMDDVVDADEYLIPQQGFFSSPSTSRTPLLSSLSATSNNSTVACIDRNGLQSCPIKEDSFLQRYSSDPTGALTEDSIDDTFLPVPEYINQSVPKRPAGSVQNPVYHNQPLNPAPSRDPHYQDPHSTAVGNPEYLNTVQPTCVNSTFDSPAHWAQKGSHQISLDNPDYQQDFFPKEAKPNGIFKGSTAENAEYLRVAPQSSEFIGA
# [18] = biological target: Follistatin-related protein 3 (Homo sapiens) (UniProt O95633); assay: compounds binding follistatin-related protein 3 – biochemical, small-molecule microarray, 635 nm fluorescence, primary screen (AID 1105); details: FSTL3 binding, higher = more signal;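 further: score merges emission near 667 nm and signal to noise per printed spot across three slides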
# Follistatin-related protein 3 (Homo sapiens), sequence (O95633 whole entry, looked up): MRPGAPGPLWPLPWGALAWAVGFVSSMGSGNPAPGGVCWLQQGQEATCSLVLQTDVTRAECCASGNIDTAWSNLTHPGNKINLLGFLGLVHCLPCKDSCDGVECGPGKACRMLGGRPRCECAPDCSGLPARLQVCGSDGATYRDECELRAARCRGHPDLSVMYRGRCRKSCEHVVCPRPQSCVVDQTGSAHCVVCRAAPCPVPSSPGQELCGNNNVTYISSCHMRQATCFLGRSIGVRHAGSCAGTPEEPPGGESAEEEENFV
# [19] = biological target: Dickkopf-related protein 1 (Homo sapiens) (UniProt O94907); assay: small molecules binding DKK1 protein – biochemical, small-molecule microarray, 635 nm fluorescence scan, primary screen (AID 1106); details: higher = more signal;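 further: score merges emission near 667 nm with signal to noise over three replicate slides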
# Dickkopf-related protein 1 (Homo sapiens), sequence (O94907 whole entry, looked up): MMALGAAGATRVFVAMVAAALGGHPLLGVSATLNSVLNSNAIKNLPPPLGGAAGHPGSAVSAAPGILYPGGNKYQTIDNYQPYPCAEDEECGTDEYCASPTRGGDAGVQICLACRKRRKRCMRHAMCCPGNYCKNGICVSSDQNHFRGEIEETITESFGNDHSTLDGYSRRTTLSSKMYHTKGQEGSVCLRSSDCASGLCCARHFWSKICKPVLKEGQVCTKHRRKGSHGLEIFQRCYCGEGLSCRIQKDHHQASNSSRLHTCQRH
# [20] = test system: Inhibin beta A chain (activin A); assay: small molecules binding activin A – biochemical, small-molecule microarray, 635 nm fluorescence scan, primary screen (AID 1107); details: INHBA, higher = more signal;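 further: mouse activin A protein probed at 4.33 µg/mL on printed slides; score merges bound-protein fluorescence near 667 nm with spot signal-to-noise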
Compound,composite z-score [1],z-score [2],z-score [3],z-score [4],composite z-score [5],z-score [6],composite z-score [7],composite z-score [8],composite z-score [9],composite z-score [10],composite z-score [11],composite z-score [12],composite z-score [13],z-score [14],composite z-score [15],composite z-score [16],composite z-score [17],composite z-score [18],composite z-score [19],composite z-score [20]
CCCN1C(=O)[C@@]2(Cc3ccccc3)N=C(c3ccc(OCCCO)cc3)O[C@H]2c2ccccc21,1.54,-1.46 (inactive),-4.12 (inactive),1.52 (inactive),3.13,1.09 (inactive),0.152,1.29,1.05,-0.0976,1.61,0.0149,0.707,-0.872 (inactive),0.926,1.14,0.234,0.63,-0.234,1.14
C[N+](C)(C)CCCC[C@@H]1NC(=O)[C@@H]2C[C@H](C(=O)NCCCCCNC(=O)CS)[C@H](c3cccc(OCCO)c3)N2C1=O,0.749,0.539 (inactive),-0.879 (inactive),0.378 (inactive),0.743,0.906 (inactive),0.115,0.505,-0.296,0.0338,1.71,-0.14,-0.149,0.241 (inactive),0.545,0.23,0.0868,-0.19,0.585,-0.003
Cc1ccc(S[C@]2(C(=O)O)CC(=O)N(C3CCCCC3)[C@@H]2c2ccc(CO)cc2)cc1,1.42,0.316 (inactive),0.222 (inactive),9.82 (active),2.82,0.999 (inactive),-0.132,0.243,0.233,0.0346,1.37,-0.0047,0.571,0.134 (inactive),-0.256,0.739,-0.172,-0.365,0.234,0.378
O=C1C[C@@](C(=O)O)(c2ccc([N+](=O)[O-])cc2)[C@@H](c2ccc(CO)cc2)N1CC12CC3CC(CC(C3)C1)C2,1.54,0.629 (inactive),-2.98 (inactive),0.117 (inactive),2.3,0.91 (inactive),0.0446,0.257,0.857,0.06,1.23,0.28,0.771,0.66 (inactive),1.18,0.386,0.259,0.554,-0.148,0.532
N#Cc1ccc(NN2C(C(O)c3ccccc3)C=CC3C(=O)N(c4ccccc4)C(=O)C32)cc1 (stereo not given),-0.827,-0.541 (inactive),0.836 (inactive),1.77 (inactive),3.29,-0.676 (inactive),0.228,-0.229,0.552,-0.0531,1.3,0.313,0.557,1.3 (inactive),0.968,-0.353,-0.0382,0.441,-0.257,0.658
COc1ccc([Si](C)(C)[C@H]2[C@H](CCn3cc(CCO)nn3)O[C@@]3(C(=O)N(Cc4cccc(N5C(=O)c6cccc7cccc5c67)c4)c4ccccc43)[C@@H]2C)cc1,1.46,0.502 (inactive),0.903 (inactive),27.7 (active),2.2,0.921 (inactive),-0.288,1.03,0.79,-0.142,1.23,-0.0314,-0.567,-1.61 (inactive),1.27,0.719,0.268,0.81,0.848,-0.427
C=CCOC(=O)[C@@H]1[C@H]2C(=O)O[C@H](c3ccccc3)[C@H](c3ccccc3)N2[C@H](c2ccc(OCCOC(=O)[C@@H]3C[C@@H]4C(=O)N5CCC[C@H]5C(=O)N4[C@@H]3c3cccc(OCCO)c3)cc2)[C@@]12C(=O)Nc1ccc(I)cc12,1.55,0.581 (inactive),1.05 (inactive),2.18 (inactive),2.49,0.949 (inactive),-0.0756,1.9,1.11,-0.0387,1.04,-0.297,-0.121,-0.64 (inactive),1.18,1.12,0.754,1.11,1.1,0.607
C=CCC(OC(C)=O)[C@@H]1[C@@H](N(Cc2cccc3ccccc23)C(=O)c2ccc(C)cc2)c2cc(OCCCO)ccc2N1C(=O)c1ccc2ccccc2c1 (stereo not given in full),0.377,-0.844 (inactive),0.148 (inactive),-0.302 (inactive),1.19,0.649 (inactive),-0.0574,0.684,0.103,-0.0432,-0.269,-0.259,0.281,-1.86 (inactive),0.11,0.0882,0.286,0.421,0.181,1.08
COc1ccc(CCNC(=O)[C@@H]2c3ccccc3C(=O)N(Cc3ccccc3C(F)(F)F)[C@H]2c2ccc(CO)cc2)cc1,0.77,-0.0666 (inactive),0.057 (inactive),-0.0429 (inactive),2.92,0.415 (inactive),0.0258,-0.185,-0.0818,-0.216,1.46,-0.0126,0.946,0.609 (inactive),0.176,0.013,-1.01,-0.348,-0.814,0.288
O=C1O[C@H](c2ccccc2)[C@H](c2ccccc2)N2[C@H]1[C@@H](C(=O)N1CCCCCCC1)[C@]1(C(=O)Nc3ccc(C#CCCO)cc31)[C@H]2c1ccc(OCCO)cc1,1.56,1.55 (inactive),-0.0863 (inactive),3.73 (inactive),5.06,0.669 (inactive),1.6,2.36,1.01,1.28,2.14,2.78,1.42,-0.302 (inactive),1.65,1.45,1.89,1.66,2.65,1.9
